Source: PubChem
Mcl1-Noxa inh: Mcl-1/Noxa interaction inhibition | Q07820 | TR-FRET Mcl-1/Noxa peptide binding, 2 h | inhibition, % at 21.7 µM | actives 1.5% (n = 220,000);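 active = compounds that cut the protein-peptide binding signal by more than 50% relative to plate controls in a single-dose test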;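 note: His-tagged Mcl-1 with rhodamine Noxa BH3 peptide and terbium anti-His antibody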
Bim-Mcl-1: disrupts Bim peptide binding to human Mcl-1. inhibition, % at 10 µM. actives 0.1% (n = 190,000). Q07820. Bead-based flow cytometry, Bim peptide-Mcl-1 binding; in the data active = inhibition above about 40%
14-3-3 Bad PPI: disrupts binding of bovine 14-3-3 zeta to phospho-Bad peptide | actives 0.71% (n = 220,000) | TR-FRET 14-3-3zeta/Dy647-pBad peptide displacement, 1 h | inhibition, % at 21.7 µM;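 active = inhibition above about 70%, limit read from the data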
eIF4E 4G PPI: blocks eIF4E binding to eIF4G. TR-FRET eIF4E-eIF4GI(517-606) binding, 2 h. AID 782. actives 0.37% (n = 220,000). inhibition, % at 21.7 µM
NCF1 inh: blocks human p47phox regulatory protein of NADPH oxidases | p47phox/p22phox peptide binding, fluorescence polarization, 2 h | inhibition, % at 24.7 µM | P14598 | actives 0.53% (n = 220,000)
Target sequence (P14598 whole entry, looked up): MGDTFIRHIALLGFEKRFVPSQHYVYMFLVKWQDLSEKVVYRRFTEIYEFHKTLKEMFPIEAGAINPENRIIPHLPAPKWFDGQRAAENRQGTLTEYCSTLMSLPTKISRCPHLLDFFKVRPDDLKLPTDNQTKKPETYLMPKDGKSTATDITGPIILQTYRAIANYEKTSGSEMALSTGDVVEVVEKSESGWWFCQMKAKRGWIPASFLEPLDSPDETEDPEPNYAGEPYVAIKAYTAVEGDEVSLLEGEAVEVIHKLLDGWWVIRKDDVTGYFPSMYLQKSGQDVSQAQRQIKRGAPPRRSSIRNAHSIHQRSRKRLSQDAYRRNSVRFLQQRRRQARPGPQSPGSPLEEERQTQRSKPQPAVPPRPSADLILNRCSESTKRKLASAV
Mcl1 Bid PPI: disrupts binding of human Mcl-1 to Bid peptide; AID 1021; TR-FRET Mcl-1/Bid-Dy647 peptide binding, 1536-well; actives 0.97% (n = 220,000); inhibition, % at 21.7 µM;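 active = compounds that cut the binding signal by more than half at the single screening dose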;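 note: His-tagged Mcl-1 with europium anti-His antibody binding Bid BH3 peptide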
Numbers stand for hits; - = inactive; . = no result shown; + = active, no number; [ ] = dose if it differs, or a comment. Only some compounds are listed: those with a hit (about 3.3% of all), similar ones and a draw of the others.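 Rule for the calls, unless noted: active = inhibition above about 30% (limit read from the data); inactive = the rest.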

SMILES	Mcl1-Noxa inh	Bim-Mcl-1	14-3-3 Bad PPI	eIF4E 4G PPI	NCF1 inh	Mcl1 Bid PPI
COc1ccc(N=C(N)SCc2ccccn2)cc1	-	-	-	-	-	67.4
CC(C)CCn1c2ccccc2c2cc(CC(N)=O)ccc21	-	.	-	-	-	-
CCOC(=O)N1CCC(NC(=O)c2cc3c(=O)[nH]c4ccccc4c3n2C)CC1	-	-	-	-	-	-
O=C(Nc1ccccc1)c1snc2c(=O)[nH]cnc12	-	-	-	-	-	-
O=C1OC(c2ccccc2)/C(=C(/O)c2ccc(Cl)cc2)C1=O (centres undefined)	-	-	71	-	-	-
O=C(CN1C(=O)S/C(=C/c2cccnc2)C1=O)N1CCOCC1	-	-	-	-	-	-
CCOC(=O)C1CCCN(c2ccc(NC(=O)c3snc4c(=O)[nH]c(C)nc34)cc2)C1 (centres undefined)	84.1	-	-	-	-	-
CCOC(=O)C(NCCCCl)c1ccccc1 (centres undefined)	-	-	72.9	-	-	-
COc1cccc(/C=N/Nc2snc(SC)c2C#N)c1O	72.3	-	-	-	-	-
NS(=O)(=O)c1ccc(N/C=C\C(=O)c2ccc3ccccc3c2)cc1	-	-	-	-	-	54
C=CCOc1c2ccc(C(=O)NCc3ccc(OC)cc3)cc2nn1C	-	-	-	-	-	-
COc1cc2c(C#N)c(N3CCCCC3)nc(N)c2c(N)n1	-	-	-	-	-	-
Cc1ccc(C(=O)Cn2nc(C(=O)O)c3ccccc3c2=O)cc1C	-	.	-	-	-	-
O=C(CN1C(=O)CSc2ccc(S(=O)(=O)N3CCOCC3)cc21)NCc1cccnc1	54.5	-	-	-	-	-
O=C(Nc1cccnc1)C1CCN(S(=O)(=O)c2cccc3nonc23)CC1	-	-	-	-	-	-
COc1ccccc1CNC(=O)Cc1ccc(Br)cc1	-	-	-	-	-	-
CCCN1C(=O)/C(=C/c2nc3ccccc3c(=O)[nH]2)c2ccccc21	-	-	-	-	-	-
COc1ccccc1C(=O)OCC(=O)NC(=O)NCc1ccccc1	-	-	-	-	.	-
Cc1cc(C(=O)CSc2nnc(-c3ccncc3)n2-c2ccccc2)c(C)n1C	-	-	-	-	-	51
Cc1c(NC(=O)c2cc(CC(C)C)on2)c(=O)n(-c2ccccc2)n1C	-	-	-	34[fluorescence artefact?]	-	-
O=C1CC(=O)N(Cc2ccco2)C(=O)N1	-	-	-	31.3	-	-
CC(=O)C1=C(C)NC(SCC(N)=O)=C(C#N)C1c1cccnc1 (centres undefined)	-	-	-	-	-	97.5
Cc1onc(-c2ccccc2Cl)c1C(=O)NC(=S)Nc1ccc(C(C)C)cc1	-	.	-	-	-	-
OC(COc1ccccc1)Cn1c2ccccc2c2ccccc21 (centres undefined)	-	-	-	-	-	-
Cn1c(C(C)(O)C(O)c2ccccc2)nc2ccccc21 (centres undefined)	-	-	-	87.5[fluorescence artefact?]	-	-
SMILES	Mcl1-Noxa inh	Bim-Mcl-1	14-3-3 Bad PPI	eIF4E 4G PPI	NCF1 inh	Mcl1 Bid PPI
CCOC(=O)C1CCN(c2nc(C)nc3c2oc2ccccc23)CC1	-	-	-	-	-	-
CCN(CC)c1ccc(/C=C2\SC(=O)N(C(C)C)C2=O)o1	-	.	-	-	-	-
COc1cccc(-c2nc(NC(C)C)c3ccccc3n2)c1O	-	-	-	-	-	-
CC(=O)Nc1ccc(S(=O)(=O)NC2(C(F)(F)F)C(=O)Nc3c2c(=O)[nH]c(=O)n3Cc2ccco2)cc1 (centres undefined)	56	-	-	-	-	-
C/C(C/C(C)=C1/SC(=S)NC1=O)=C1\SC(=S)NC1=O	72.6	-	-	-	-	77.9
CCC(=O)Nc1ccc(C(=O)Cn2nc(C(=O)O)c3ccccc3c2=O)cc1	56.5	-	-	-	-	-
Cc1ccc2c(c1)c1cccc3c1n2CCN3CCC(N)=O	67.1	-	-	-	-	-
O=[N+]([O-])c1ccccc1NC(=S)N/N=C/c1ccc(O)c(O)c1	54.7	-	-	-	-	-
